High-throughput results from PubChem.
An excerpt weighted towards active compounds, which were near 3.1% of everything screened.
IkB sig inh: IkB Signaling | Potency, µM (titrated, usually from 57.1 µM), for inactives: at the highest dose IkBa stabilization activation | ABC-DLBCL IkBa-CBG/CBR dual luciferase ratio, 4 h; response scale: scaled: untreated 0%, proteasome inhibitor 100% | actives 0.04% (n = 110,000); active means well fitted curve in the direction sought with a large enough effect in the signal ratio, not every such curve was filed as active; inconclusive means small, poorly fitted or top-dose-only effect, or a change in a side signal; the % refers to the signal ratio;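 further: the direction sought is a rising ratio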
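Luminescence ratio of IκBα-fused green versus native red beetle luciferase in OCI-Ly3 cells, 4 h post-doxycycline with compound; red signal alone, scaled from basal (0%) to zero light (-100%), flagged nonspecific or cytotoxic effects.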
p53ts 32C kill: qHTS Screen for Compounds that Selectively Target Cancer Cells with p53 Mutations: Cytotoxicity of p53ts Cells at the Permissive Temperature; AID 924, 2007; actives 0.93% (n = 130,000); H1299-p53A138V at 32C, ATP luminescence viability, 24 h; Potency, µM (series often up to 46.1 µM), for the others: at the highest dose activity change, negative = cytotoxicity, actives largely listed as cytotoxic;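 further: 0% = DMSO and -100% = full killing by reference compound; nearly all actives have a fitted effect of over 55% in size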
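Viability by ATPlite luminescence after 24 h compound treatment (up to 46 uM) at the permissive 32C. Cells are H1299 carrying p53 A138V. Scale runs from DMSO basal to 100 uM tamoxifen as full kill; AC50 from Hill fits.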
p53ts 39C tox: qHTS Screen for Compounds that Selectively Target Cancer Cells with p53 Mutations: Cytotoxicity of p53ts Cells at the Nonpermissive Temperature; H1299-p53A138V viability at 39C, ATP luminescence, 24 h; Potency, µM (top dose mostly 46.1 µM), inactives show at the highest dose activity change, negative = cell killing, most hits filed as cytotoxic; actives 1.5% (n = 130,000); AID 902, 2007; further: on the % scale 0 is the no-effect control and ±100 the full control effect; nearly all actives have a fitted effect of over 55% in size
TSHR agonist: qHTS Assay for Agonists of the Thyroid Stimulating Hormone Receptor | HEK293-CNG-TSHR cells (CNG channel as cAMP sensor), membrane potential dye, cAMP | Potency, µM (doses to about 57.1 µM), for the others: at the highest dose activation, usual class: activators | actives 0.48% (n = 73,000); active means well fitted activation curve with a large enough effect in the main read-out, with a control signal flat, not every such curve was filed as active; inconclusive means small, poorly fitted or top-dose-only effect, or a change in a side signal; inactive means no such curve, though single readings can be large or run the other way; % of control where 0% means no effect;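 further: the control signal comes from parental cells without the receptor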
Target sequence (P16473 whole entry, looked up): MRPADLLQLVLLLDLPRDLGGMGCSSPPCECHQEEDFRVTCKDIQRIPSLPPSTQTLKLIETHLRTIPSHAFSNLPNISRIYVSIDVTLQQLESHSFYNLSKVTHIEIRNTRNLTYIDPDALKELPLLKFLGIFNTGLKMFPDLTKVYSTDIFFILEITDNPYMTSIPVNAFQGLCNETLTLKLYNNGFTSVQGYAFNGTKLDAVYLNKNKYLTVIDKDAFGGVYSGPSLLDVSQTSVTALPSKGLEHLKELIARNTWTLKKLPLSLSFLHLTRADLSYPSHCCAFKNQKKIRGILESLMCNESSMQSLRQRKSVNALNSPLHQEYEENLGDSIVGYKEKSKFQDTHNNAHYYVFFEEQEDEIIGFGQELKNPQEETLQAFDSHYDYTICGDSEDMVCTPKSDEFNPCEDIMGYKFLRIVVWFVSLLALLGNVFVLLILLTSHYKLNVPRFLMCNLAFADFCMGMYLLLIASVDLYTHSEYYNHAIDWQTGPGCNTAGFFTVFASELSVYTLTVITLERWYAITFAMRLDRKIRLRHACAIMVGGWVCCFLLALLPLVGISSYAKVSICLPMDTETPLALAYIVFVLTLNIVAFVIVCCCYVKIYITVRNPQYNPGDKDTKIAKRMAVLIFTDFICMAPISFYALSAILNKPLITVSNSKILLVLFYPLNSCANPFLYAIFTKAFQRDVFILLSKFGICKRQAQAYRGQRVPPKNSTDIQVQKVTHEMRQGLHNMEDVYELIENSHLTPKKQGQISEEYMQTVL
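HEK 293 cells stably expressing TSHR and a modified CNG channel, with CNG-only parental cells as counterscreen, were preloaded 60 min at room temperature with membrane potential dye containing 100 uM RO 20-1724. Compound exposure was 30 min, and depolarization was read as fluorescence at 590 nm.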
HEK293 cAMP ctrl: qHTS Assay for Agonists of the Thyroid Stimulating Hormone Receptor: Activators of Intracellular cAMP Concentrations in Parental HEK 293 | parental HEK293 CNG cAMP sensor, membrane potential fluorescence | Potency, µM (doses to about 57.1 µM), without a hit: at the top dose activation, actives largely listed as activators | actives 2.5% (n = 73,000); further: % of control where 0% means no effect; nearly all actives have a fitted effect of over 55% in size
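Parental HEK 293 cells stably expressing a modified CNG channel (no TSHR) report cAMP rise as membrane depolarization. Membrane potential dye with 100 uM RO 20-1724 was loaded for 60 min at room temperature, then compound added for 30 min; fluorescence read at 590 nm.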
Imprint erasure: qHTS Assay for Compounds that Induce Erasure of Genomic Imprints; mouse ES Peg3-LacZ reporter, beta-gal luminescence, 40 h; Potency, µM (top dose mostly 60.7 µM), for inactives: at the highest dose activity change, positive = activation, actives largely listed as activators; actives 0.02% (n = 110,000); AID 1948, 2009
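Imprint erasure is scored as LacZ activity from the silenced maternal Peg3 allele in feeder-free female ES cells cultured 40 h with LIF. Luminescence is normalized to in-plate negative controls and fitted to the Hill equation.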
Numbers without * were called inactive; [ ] = remark or other dose. Unless noted, the call rests on the fitted dose curve; in most records, active means well fitted curve in the direction sought with a large enough effect; inconclusive means small, poorly fitted or top-dose-only effect, or another doubt; inactive means no such curve, though single readings can be large; an effect the other way counts as inactive or inconclusive. Potency means the concentration at half of the fitted maximal effect.

`CO[C@@H]1CC[C@@]2(C)[C@@H](CC[C@@]3(C)[C@H]2CC=C2[C@H]4CC(C)(C)[C@H](O)[C@@H](OC(C)=O)[C@]4(CO)[C@H](O)C[C@]23C)[C@@]1(C)CO` (tested in a mixture with another compound) gave IkB sig inh inconclusive, p53ts 32C kill inconclusive, p53ts 39C tox -22%[20.6 µM], TSHR agonist 16µM*, HEK293 cAMP ctrl 2%[25.6 µM] and Imprint erasure -6%[16.8 µM].
For CC(C)(C)c1ccc(-c2noc(CCC(N)=O)n2)cc1 the results were IkB sig inh 14%, p53ts 32C kill inconclusive, p53ts 39C tox inconclusive, TSHR agonist -2%, HEK293 cAMP ctrl -6% and Imprint erasure -11%.
`CC1CN(Cc2nc3c(c(=O)n(C)c(=O)n3C)n2CC(=O)c2ccccc2)CC(C)O1` (stereo not drawn) gave IkB sig inh 0%, p53ts 32C kill 14%, p53ts 39C tox -2%, TSHR agonist inconclusive, HEK293 cAMP ctrl inconclusive and Imprint erasure 0%.
`Cc1occc1-c1nnc(SCC(=O)Nc2ccccc2N2CCCCC2)n1C` gave IkB sig inh 0%, p53ts 32C kill 15%, p53ts 39C tox inconclusive, TSHR agonist inconclusive, HEK293 cAMP ctrl 32µM* and Imprint erasure -10%.
Screening CCOC(=O)c1c(C)n(OCc2ccccc2)c2ccc3nonc3c12 returned IkB sig inh 1%, p53ts 32C kill 7%, p53ts 39C tox -4%, TSHR agonist inconclusive, HEK293 cAMP ctrl 10µM* and Imprint erasure -16%.
Screening CN(Cc1ccco1)c1nc(-c2ccoc2)nc2ccccc12 returned IkB sig inh 4%[11.4 µM], p53ts 32C kill 5%, p53ts 39C tox -18%, TSHR agonist inconclusive, HEK293 cAMP ctrl 16µM* and Imprint erasure -10%.
For Cc1cccc(NC(=O)c2cc(-c3ccco3)nc3ccccc23)n1 the results were IkB sig inh 0%, p53ts 32C kill 3%, p53ts 39C tox -3%, TSHR agonist inconclusive, HEK293 cAMP ctrl 25µM* and Imprint erasure -11%.
CC1=C(C(=O)Nc2ccccc2)C(c2ccco2)C(C#N)=C(SCc2ccccc2)N1 (stereo not drawn) was read as IkB sig inh inconclusive, p53ts 32C kill 16%, p53ts 39C tox -1%, HEK293 cAMP ctrl 26% and Imprint erasure -18%.
Screening Cc1cccn2c(=O)cc(CSc3nnc(NC(=O)c4ccc(F)cc4)s3)nc12 returned IkB sig inh -1%, p53ts 32C kill -2%, p53ts 39C tox -18% and Imprint erasure 3%[10.9 µM].
`CC(C)Sc1nc2c(c(=O)n(C)c(=O)n2C)n1Cc1ccc(Cl)cc1` gave IkB sig inh 7%, p53ts 32C kill 0%, p53ts 39C tox 7%, TSHR agonist inconclusive, HEK293 cAMP ctrl 7.9µM* and Imprint erasure 8%.
CCCCn1nnnc1NCc1cccnc1 was read as IkB sig inh -1%, p53ts 32C kill -1%, p53ts 39C tox 17%, TSHR agonist -12%, HEK293 cAMP ctrl 3% and Imprint erasure 9%.
Screening CCOc1ccc(NC(=O)Cn2c(=O)n(Cc3ccc4c(c3)OCO4)c(=O)c3ccc(C(=O)NC4CCCCC4)cc32)cc1 returned IkB sig inh -2%, p53ts 32C kill 7%, p53ts 39C tox 8% and Imprint erasure 27%[10.9 µM].
For C=CCn1c(NCc2ccccc2)nc2ccccc21 the results were IkB sig inh 0%, p53ts 32C kill -10%, p53ts 39C tox -15%, TSHR agonist 16%, HEK293 cAMP ctrl 16% and Imprint erasure -4%.
`CC(Sc1ncc(S(=O)(=O)c2ccc(C(C)C)cc2)c(N)n1)C(=O)Nc1ccccc1` (stereo not drawn) gave p53ts 32C kill -1%.
For N#Cc1nc(-c2ccc(COc3ccc(Cl)cc3)o2)oc1N1CCCCC1 the results were IkB sig inh inconclusive, p53ts 32C kill -6%, p53ts 39C tox 6% and Imprint erasure -6%[10.9 µM].
O=C(NCc1cccc(Cl)c1)c1cnc(N2CCCCC2)c2ccccc12 was read as IkB sig inh inconclusive, p53ts 32C kill 1%, p53ts 39C tox -19% and Imprint erasure -2%[10.9 µM].
Screening CC(C)=CC(=O)Nc1ccccc1C(N)=O returned IkB sig inh 0%, p53ts 32C kill 5%, p53ts 39C tox 16%, TSHR agonist -8%, HEK293 cAMP ctrl 4% and Imprint erasure -8%.
Screening CCc1cccc2c(-c3ccccc3)nc(SCC(=O)Nc3ccc(OC)cc3)nc12 returned IkB sig inh 1%, p53ts 32C kill -5%, p53ts 39C tox -2% and Imprint erasure -5%[10.9 µM].
COc1cccc(-c2nnc(NC(=O)c3ccc(S(=O)(=O)N4CC(C)OC(C)C4)cc3)o2)c1 (stereo not drawn) was read as IkB sig inh inconclusive, p53ts 32C kill -10%, p53ts 39C tox 13µM*, TSHR agonist 2%, HEK293 cAMP ctrl 5% and Imprint erasure -43%.
N#Cc1c(C(F)(F)F)cc(-c2ccco2)nc1SCc1ccccn1 was read as IkB sig inh 5%, p53ts 32C kill 0%, p53ts 39C tox -2%, TSHR agonist inconclusive, HEK293 cAMP ctrl 32µM* and Imprint erasure -13%.
For COC(=O)[C@@]1(Cc2ccc(F)cc2)[C@H]2c3cc(C(=O)N4CCCC4)n(Cc4ccccn4)c3C[C@H]2CN1C(=O)c1ccccc1 the results were p53ts 32C kill 17%, p53ts 39C tox -13%, TSHR agonist inconclusive, HEK293 cAMP ctrl inconclusive and Imprint erasure 1%.
`c1ccc(-c2cccc(N3CC[C@@]4(CCCNC4)C3)c2)cc1` gave IkB sig inh 0%[11.4 µM], p53ts 32C kill inconclusive, p53ts 39C tox 16µM*, TSHR agonist -7% and HEK293 cAMP ctrl 5%.
`O=C1CC(c2cccc(Cl)c2)Cc2nc(N3CCN(c4ccccc4)CC3)ncc21` (stereo not drawn) gave IkB sig inh 0%, p53ts 32C kill 7%, p53ts 39C tox 6%, TSHR agonist inconclusive, HEK293 cAMP ctrl inconclusive and Imprint erasure -1%.
CCOC(=O)C1CCCN(Cc2ccc(OC)cc2OC)C1 (stereo not drawn) was read as IkB sig inh 2%, p53ts 32C kill 7%, p53ts 39C tox -3%, TSHR agonist inconclusive, HEK293 cAMP ctrl 32µM* and Imprint erasure -8%.
For CO[C@H]1COC(=O)C/C=C\[C@H](C)[C@H](OC)COC(=O)[C@@H](C)NC(=O)C/C=C\[C@@H]1C the results were p53ts 32C kill 4%[9.22 µM], p53ts 39C tox 5%[9.22 µM], TSHR agonist -1%[11.4 µM] and HEK293 cAMP ctrl -2%[11.4 µM].
`CCNc1nc(NCc2ccccc2)nc(Oc2ccc(=O)[nH]n2)n1` gave IkB sig inh 1%, p53ts 32C kill 0%, p53ts 39C tox 7%, TSHR agonist 102%, HEK293 cAMP ctrl -3% and Imprint erasure -21%.
For COc1ccc(OC)c(N/C(=N\c2nc(C)cc(C)n2)NC(=O)c2ccco2)c1 the results were IkB sig inh -1%, p53ts 32C kill 4%, p53ts 39C tox 6%, TSHR agonist inconclusive, HEK293 cAMP ctrl 25µM* and Imprint erasure -11%.
Cc1ccccc1CNC(=O)c1ccc(NC(=O)c2nsc3ccccc23)cc1 was read as IkB sig inh inconclusive, p53ts 32C kill inconclusive, p53ts 39C tox inconclusive and Imprint erasure -5%[10.9 µM].
